In the supplement of paper PMC10849652:
Of roughly 7,900 targets only a part is listed; those with a hit were picked by preference. About 0.6% of all pairs of compound and target were hits.

Key:
Experiment in all cases: log2 fold change, soluble protein after heating vs DMSO (PISA); higher = thermal stabilisation; K562 cells, 10 uM, 30 min; active = over 0.2 and 3.5 SD of the protein, either way, in both replicates (recomputed)
[1] = compound: NC(=O)Nc1cc(-c2cccc(F)c2)sc1C(=O)N[C@H]1CCCNC1
Outline: (§1)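 Thermal stability values are relative to control samples and come from duplicates. They are expressed as log2 fold changes. For measurement, K562 cells (2×10^6 cells/mL) received 10 μM compound for 30 min, and aliquots were heated for 3 min over 48°C-58°C, pooled, and extracted at 4°C in PBS with 0.5% NP-40. Soluble protein, the supernatant after 21,000xg for 90 min, was quantified by TMTpro 16plex LC-MS/MS with equalised channel sums.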

[2] = compound: NC(=O)c1cnc(N[C@@H]2CCCC[C@@H]2N)nc1Nc1cccc(-n2nccn2)c1
Outline: as §1

[3] = compound: NC1(c2ccc(-c3nc4ccn5c(=O)[nH]nc5c4cc3-c3ccccc3)cc2)CCC1
Outline: as §1

[4] = compound: NCC(=O)Nc1ccc(-n2nc(C(F)(F)F)cc2-c2ccc3c(ccc4ccccc43)c2)cc1
Outline: as §1

entinostat = compound: Nc1ccccc1NC(=O)c1ccc(CNC(=O)OCc2cccnc2)cc1 [entinostat]
Outline: as §1

vorinostat = compound: O=C(CCCCCCC(=O)Nc1ccccc1)NO [vorinostat]
Outline: as §1

citarinostat = compound: O=C(CCCCCCNC(=O)c1cnc(N(c2ccccc2)c2ccccc2Cl)nc1)NO [citarinostat]
Outline: as §1

silmitasertib = compound: O=C(O)c1ccc2c(c1)nc(Nc1cccc(Cl)c1)c1ccncc12 [silmitasertib]
Outline: as §1

[5] = compound: O=C1NC(=O)C(c2cnc3ccccn23)=C1c1cn2c3c(cc(F)cc13)CN(C(=O)N1CCCCC1)CC2
Outline: as §1

[6] = compound: c1cc(OCCN2CCCCC2)cc(-c2n[nH]c3ccc(-c4nnc[nH]4)cc23)c1
Outline: as §1

entospletinib = compound: c1cn2cc(-c3ccc4cn[nH]c4c3)nc(Nc3ccc(N4CCOCC4)cc3)c2n1 [entospletinib]
Outline: as §1

Measured: log2 fold change

ILKAP (UniProt Q9H0C8)
Chain of UniProt Q9H0C8 (Q9H0C8 whole entry, looked up): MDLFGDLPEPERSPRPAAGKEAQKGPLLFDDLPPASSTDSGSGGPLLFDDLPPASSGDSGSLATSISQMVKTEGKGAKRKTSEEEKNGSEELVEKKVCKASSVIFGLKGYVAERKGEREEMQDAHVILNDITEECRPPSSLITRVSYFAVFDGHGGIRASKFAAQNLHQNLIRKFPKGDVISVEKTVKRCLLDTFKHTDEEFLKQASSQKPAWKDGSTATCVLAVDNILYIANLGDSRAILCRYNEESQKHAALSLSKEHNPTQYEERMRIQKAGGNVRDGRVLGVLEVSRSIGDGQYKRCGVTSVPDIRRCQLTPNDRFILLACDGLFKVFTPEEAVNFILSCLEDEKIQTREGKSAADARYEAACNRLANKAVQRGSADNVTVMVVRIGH
inactive: [1] 0.015 | [2] -0.052 | [3] -0.224 | [4] -0.164 | entinostat 0.038 | vorinostat 0.06 | citarinostat 0.123 | silmitasertib 0.004 | [5] -0.144 | [6] -0.003 | entospletinib -0.012

INTS7 (UniProt Q9NVH2)
Chain of UniProt Q9NVH2 (Q9NVH2 whole entry, looked up): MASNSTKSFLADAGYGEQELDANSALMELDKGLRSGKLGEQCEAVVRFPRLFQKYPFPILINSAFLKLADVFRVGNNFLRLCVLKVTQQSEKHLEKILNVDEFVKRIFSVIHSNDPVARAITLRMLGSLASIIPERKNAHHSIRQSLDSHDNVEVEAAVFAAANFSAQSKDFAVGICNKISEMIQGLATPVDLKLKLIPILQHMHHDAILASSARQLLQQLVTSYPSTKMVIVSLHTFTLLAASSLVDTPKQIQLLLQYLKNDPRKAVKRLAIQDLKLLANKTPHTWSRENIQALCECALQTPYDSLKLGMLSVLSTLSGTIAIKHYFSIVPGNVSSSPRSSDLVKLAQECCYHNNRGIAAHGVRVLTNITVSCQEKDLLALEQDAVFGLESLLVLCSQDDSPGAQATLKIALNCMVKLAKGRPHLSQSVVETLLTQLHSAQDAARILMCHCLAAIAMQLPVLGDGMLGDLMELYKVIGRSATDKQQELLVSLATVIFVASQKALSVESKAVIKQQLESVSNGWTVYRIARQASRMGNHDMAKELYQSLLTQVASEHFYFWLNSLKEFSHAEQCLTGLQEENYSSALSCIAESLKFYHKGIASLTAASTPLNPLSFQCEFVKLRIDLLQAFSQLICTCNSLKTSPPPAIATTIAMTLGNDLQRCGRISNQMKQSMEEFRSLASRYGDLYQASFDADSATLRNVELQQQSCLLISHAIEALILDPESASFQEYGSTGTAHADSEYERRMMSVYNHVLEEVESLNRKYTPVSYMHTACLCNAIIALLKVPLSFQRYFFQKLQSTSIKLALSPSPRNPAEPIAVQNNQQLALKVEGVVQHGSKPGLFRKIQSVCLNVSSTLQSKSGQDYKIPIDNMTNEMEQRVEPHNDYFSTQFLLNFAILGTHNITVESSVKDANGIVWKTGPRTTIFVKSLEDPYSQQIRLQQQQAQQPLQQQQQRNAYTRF
inactive: [1] -0.076 | [2] 0.037 | [3] 0.001 | [4] -0.045 | entinostat -0.095 | vorinostat 0.049 | citarinostat -0.007 | silmitasertib 0.055 | [5] 0.092 | [6] 0.01 | entospletinib -0.005

MAPKAPK2 (UniProt P49137)
Chain of UniProt P49137 (P49137 whole entry, looked up): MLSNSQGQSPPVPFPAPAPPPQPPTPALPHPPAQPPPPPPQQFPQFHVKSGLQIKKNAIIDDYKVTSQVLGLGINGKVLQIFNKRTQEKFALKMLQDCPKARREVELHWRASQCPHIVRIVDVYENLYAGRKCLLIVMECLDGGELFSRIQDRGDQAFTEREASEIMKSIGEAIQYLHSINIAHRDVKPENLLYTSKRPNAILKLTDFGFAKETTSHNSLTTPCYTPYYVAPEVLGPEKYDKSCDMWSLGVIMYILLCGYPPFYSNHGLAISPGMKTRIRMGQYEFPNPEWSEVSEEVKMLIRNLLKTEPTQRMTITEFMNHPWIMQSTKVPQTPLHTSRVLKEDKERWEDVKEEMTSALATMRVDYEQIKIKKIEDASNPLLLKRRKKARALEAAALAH
inactive: [1] 0.12 | [2] 0.035 | [3] -0.14 | [4] 0.034 | entinostat 0.018 | vorinostat 0.04 | citarinostat 0.058 | silmitasertib 0.06 | [5] -0.128 | [6] -0.006 | entospletinib -0.061

LYPLA2 (UniProt O95372)
Chain of UniProt O95372 (O95372 whole entry, looked up): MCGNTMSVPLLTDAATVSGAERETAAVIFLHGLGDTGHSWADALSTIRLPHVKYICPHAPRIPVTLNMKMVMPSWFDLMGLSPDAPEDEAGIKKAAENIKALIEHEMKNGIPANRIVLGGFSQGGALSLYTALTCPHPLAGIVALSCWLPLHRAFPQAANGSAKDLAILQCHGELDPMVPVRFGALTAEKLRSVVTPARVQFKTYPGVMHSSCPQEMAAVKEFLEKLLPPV
inactive: [1] 0.02 | [2] 0.043 | [3] -0.031 | [4] 0.09 | entinostat 0.114 | vorinostat -0.065 | citarinostat 0.018 | silmitasertib -0.048 | [5] 0 | [6] 0.036 | entospletinib 0.053

MARCKS (UniProt P29966)
Chain of UniProt P29966 (P29966 whole entry, looked up): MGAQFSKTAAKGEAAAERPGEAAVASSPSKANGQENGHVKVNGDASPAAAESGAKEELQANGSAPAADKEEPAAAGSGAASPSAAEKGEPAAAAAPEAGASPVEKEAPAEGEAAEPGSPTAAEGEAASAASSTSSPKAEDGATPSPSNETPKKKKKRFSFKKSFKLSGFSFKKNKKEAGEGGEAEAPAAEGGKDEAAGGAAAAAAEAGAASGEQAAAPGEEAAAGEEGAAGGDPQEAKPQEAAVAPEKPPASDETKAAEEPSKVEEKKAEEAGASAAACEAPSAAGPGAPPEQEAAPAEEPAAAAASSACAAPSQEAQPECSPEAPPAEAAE
inactive: [1] -0.018 | [2] 0.108 | [3] 0.038 | [4] 0.07 | entinostat -0.074 | vorinostat -0.159 | citarinostat 0.062 | silmitasertib -0.021 | [5] 0.031 | [6] -0.08 | entospletinib 0.004

MIER1 isoform 12 (UniProt Q8N108)
Chain of UniProt Q8N108 (Q8N108 whole entry, looked up): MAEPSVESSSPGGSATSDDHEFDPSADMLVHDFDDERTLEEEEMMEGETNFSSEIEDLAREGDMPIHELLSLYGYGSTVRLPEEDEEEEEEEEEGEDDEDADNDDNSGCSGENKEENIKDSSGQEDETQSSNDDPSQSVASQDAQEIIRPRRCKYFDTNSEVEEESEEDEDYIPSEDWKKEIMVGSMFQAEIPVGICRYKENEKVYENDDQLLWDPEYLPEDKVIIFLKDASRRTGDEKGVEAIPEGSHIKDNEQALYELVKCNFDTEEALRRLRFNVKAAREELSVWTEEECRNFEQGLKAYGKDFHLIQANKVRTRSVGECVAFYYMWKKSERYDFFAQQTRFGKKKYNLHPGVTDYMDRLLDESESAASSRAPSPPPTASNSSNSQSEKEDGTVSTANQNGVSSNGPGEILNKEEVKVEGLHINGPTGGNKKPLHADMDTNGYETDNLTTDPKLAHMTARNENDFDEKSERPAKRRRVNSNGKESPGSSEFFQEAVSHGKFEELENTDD
inactive: [1] -0.026 | [2] -0.03 | [3] -0.074 | [4] -0.025 | silmitasertib -0.017 | [5] -0.066 | [6] -0.061 | entospletinib -0.002
active: entinostat 0.292 | vorinostat 0.28 | citarinostat 0.273

KPNA4 (UniProt O00629)
Chain of UniProt O00629 (O00629 whole entry, looked up): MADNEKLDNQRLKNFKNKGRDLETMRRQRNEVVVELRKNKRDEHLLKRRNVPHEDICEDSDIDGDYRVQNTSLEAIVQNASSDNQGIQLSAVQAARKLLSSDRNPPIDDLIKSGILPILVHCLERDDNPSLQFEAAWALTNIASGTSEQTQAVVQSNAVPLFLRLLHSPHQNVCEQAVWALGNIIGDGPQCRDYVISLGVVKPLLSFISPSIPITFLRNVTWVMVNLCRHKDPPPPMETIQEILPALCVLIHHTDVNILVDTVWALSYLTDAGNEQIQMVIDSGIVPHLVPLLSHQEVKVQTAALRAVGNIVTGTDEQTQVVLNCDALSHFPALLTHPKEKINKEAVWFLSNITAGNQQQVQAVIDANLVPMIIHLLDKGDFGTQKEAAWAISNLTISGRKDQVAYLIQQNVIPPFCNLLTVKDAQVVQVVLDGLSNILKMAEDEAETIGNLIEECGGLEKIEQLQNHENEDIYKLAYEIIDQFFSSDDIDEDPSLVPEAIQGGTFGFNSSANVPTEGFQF
inactive: [1] -0.06 | [2] -0.054 | [3] -0.072 | [4] -0.053 | entinostat -0.01 | vorinostat 0.019 | citarinostat 0.051 | silmitasertib 0.065 | [5] -0.017 | [6] -0.111 | entospletinib -0.058

MICOS13 (UniProt Q5XKP0)
Chain of UniProt Q5XKP0 (Q5XKP0 whole entry, looked up): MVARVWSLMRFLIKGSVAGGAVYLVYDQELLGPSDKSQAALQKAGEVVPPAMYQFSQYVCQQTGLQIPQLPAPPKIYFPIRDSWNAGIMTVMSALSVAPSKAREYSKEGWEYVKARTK
inactive: [1] -0.018 | [2] -0.023 | [3] -0.119 | [4] 0.029 | entinostat 0.041 | vorinostat 0.018 | citarinostat 0.028 | silmitasertib -0.02 | [5] -0.106 | [6] 0.025 | entospletinib 0.049

KLHL18 (UniProt O94889)
Chain of UniProt O94889 (O94889 whole entry, looked up): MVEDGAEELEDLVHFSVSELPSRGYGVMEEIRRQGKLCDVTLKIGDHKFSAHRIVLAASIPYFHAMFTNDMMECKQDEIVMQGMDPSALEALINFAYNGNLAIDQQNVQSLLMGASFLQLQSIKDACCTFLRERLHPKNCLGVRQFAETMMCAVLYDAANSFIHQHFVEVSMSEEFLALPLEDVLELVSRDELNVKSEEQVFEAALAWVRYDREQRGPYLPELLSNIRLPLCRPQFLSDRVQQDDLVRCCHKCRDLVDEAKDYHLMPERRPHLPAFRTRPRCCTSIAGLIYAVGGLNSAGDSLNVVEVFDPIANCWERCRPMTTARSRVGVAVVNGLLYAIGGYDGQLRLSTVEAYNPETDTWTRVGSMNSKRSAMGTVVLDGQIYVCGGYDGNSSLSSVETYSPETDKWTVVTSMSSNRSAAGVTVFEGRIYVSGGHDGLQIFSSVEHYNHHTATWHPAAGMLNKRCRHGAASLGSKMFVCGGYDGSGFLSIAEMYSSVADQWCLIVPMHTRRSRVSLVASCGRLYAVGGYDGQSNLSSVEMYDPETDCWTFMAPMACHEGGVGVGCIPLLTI
inactive: [1] 0.132 | [2] -0.034 | [3] -0.145 | [4] -0.123 | entinostat -0.045 | vorinostat 0.137 | citarinostat 0.123 | silmitasertib -0.029 | [5] -0.014 | [6] -0.022 | entospletinib -0.016

KIAA1324L (UniProt A8MWY0)
inactive: [1] -0.016 | [2] -0.015 | [3] -0.138 | [4] 0.009 | entinostat -0.067 | vorinostat 0.003 | citarinostat 0.004 | silmitasertib -0.014 | [5] -0.013 | [6] -0.094 | entospletinib 0.028

LPIN3 isoform 2 (UniProt Q9BQK8)
Chain of UniProt Q9BQK8 (Q9BQK8 whole entry, looked up): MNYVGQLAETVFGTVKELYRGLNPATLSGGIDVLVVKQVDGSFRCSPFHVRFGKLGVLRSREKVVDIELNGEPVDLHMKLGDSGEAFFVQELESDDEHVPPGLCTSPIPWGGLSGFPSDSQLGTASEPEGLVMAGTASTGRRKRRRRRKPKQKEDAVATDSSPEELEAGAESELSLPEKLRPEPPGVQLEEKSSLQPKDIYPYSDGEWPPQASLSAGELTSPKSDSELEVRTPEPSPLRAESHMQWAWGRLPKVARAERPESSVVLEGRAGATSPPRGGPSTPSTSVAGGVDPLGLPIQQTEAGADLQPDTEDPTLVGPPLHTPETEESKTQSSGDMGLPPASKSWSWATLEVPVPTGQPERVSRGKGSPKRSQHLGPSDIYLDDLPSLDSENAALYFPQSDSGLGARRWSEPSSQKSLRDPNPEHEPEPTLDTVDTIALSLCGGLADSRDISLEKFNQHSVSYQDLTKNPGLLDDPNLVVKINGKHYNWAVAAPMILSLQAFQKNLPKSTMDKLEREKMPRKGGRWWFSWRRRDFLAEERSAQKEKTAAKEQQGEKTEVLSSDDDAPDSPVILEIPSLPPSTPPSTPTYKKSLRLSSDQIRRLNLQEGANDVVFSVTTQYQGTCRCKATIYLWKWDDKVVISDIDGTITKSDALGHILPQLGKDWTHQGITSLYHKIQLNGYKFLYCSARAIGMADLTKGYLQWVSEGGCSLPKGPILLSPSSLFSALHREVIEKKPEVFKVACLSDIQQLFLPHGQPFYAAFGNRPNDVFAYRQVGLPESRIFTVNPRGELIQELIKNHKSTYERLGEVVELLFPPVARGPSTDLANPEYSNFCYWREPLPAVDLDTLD
inactive: [1] 0.014 | [2] -0.027 | [3] -0.044 | [4] 0.041 | entinostat -0.006 | vorinostat 0.011 | citarinostat 0.001 | silmitasertib -0.116 | [5] -0.054 | [6] -0.142 | entospletinib 0.08
